Sampled rows, rich in hits. Any-hit rate of the full collection: about 1.4%.
EPAC2 antag: antagonists of human EPAC2. Q8WZA2. EPAC2 GEF exchange of Rap1B-BODIPY-GDP, fluorescence. Potency, µM (titrated, usually from 114 µM), inactives show at the highest dose activity, negative = inhibition, hits mostly inhibitors. 360,000 compounds, 0.18% hits. AID 720708; also: potency is read from the fitted curve at half-maximal effect; % is scaled to controls: 0 for no effect and ±100 for the full control effect; nearly all actives have a fitted effect of over 45% in size
EPAC1 antagonist: EPAC1 (human) antagonism; 360,000 compounds, 0.14% hits; EPAC1 GEF assay, Rap1b-BODIPY-GDP exchange fluorescence; Potency, µM (series often up to 115 µM), for the others: top-dose activity change, negative = inhibition, most hits filed as inhibitors; O95398;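 also: potency is read from the fitted curve at half-maximal effect; plate controls were vehicle for no effect and positive control for full effect; nearly all actives have a fitted effect of over 50% in size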
EPAC2 agonist: activates human EPAC2 exchange factor | 360,000 compounds, 0.079% hits | Potency, µM (highest dose often 154 µM), for inactives: at the top dose activation, actives largely listed as activators | Q8WZA2 | EPAC2 activation, biochemical qHTS; response scale: 100% = 6.5 mM cAMP response | AID 720711; also: potency is read from the fitted curve at half-maximal effect; nearly all actives have a fitted effect of over 50% in size
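Guanine nucleotide exchange by EPAC2 is measured as reduced fluorescence of BODIPY-GDP once it is released from 250 nM Rap1B. Plates are read kinetically for 30 min at room temperature; results are scaled to 6.5 mM cAMP.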
EPAC1 agonist: EPAC1 (human) agonism; O95398; EPAC1 agonist qHTS, biochemical assay; response scale: 100% = response to 6.5 mM cAMP; Potency, µM (titrated, usually from 154 µM), for the others: at the highest dose activation, hits mostly activators; 360,000 compounds, 0.073% hits; AID 720707; also: potency is read from the fitted curve at half-maximal effect; nearly all actives have a fitted effect of over 60% in size
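Fluorescent GDP-exchange assay: 100 nM EPAC1 with 250 nM Rap1B preloaded with BODIPY-GDP and 50 uM GDP; compounds tested as concentration series, 5 min at room temperature, then read every 5 min for 30 min (ex 480/em 540 nm); normalized to 6.5 mM cAMP.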
KCNH2 3.1 inh: blocks the human KCNH2 3.1 channel isoform; U2OS KCNH2 3.1, thallium flux FluxOr; active compounds read low; activity change, % (tested at about 1.8 µM); 340,000 compounds, 0.95% hits;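 active = maximum activity change below -70%; inconclusive = maximum activity change from -70% to -50%; inactive = maximum activity change above -50%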;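 also: thallium influx rate constant from kinetic fluorescence after stimulation buffer; % is scaled to controls: 0 for no effect and ±100 for the full control effect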
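We transduce U2OS cells with the mutant 3.1 virus, culture them overnight, load FluxOr with Red40 quencher for 45 min, then add stimulation buffer and read kinetically for 2 min to derive a normalized rate constant.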
KCNH2 WT inh: inhibitors of human wildtype KCNH2 potassium channel; Q12809; U2OS, BacMam KCNH2, thallium flux FluxOr; active compounds read low; activity change, % at 1.84 µM; 340,000 compounds, 0.37% hits;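 active = maximum activity change below -70%; inconclusive = maximum activity change between -70% and -50%; inactive = maximum activity change above -50%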; also: % is scaled to controls: 0 for no effect and ±100 for the full control effect
Target sequence (Q12809 whole entry, looked up): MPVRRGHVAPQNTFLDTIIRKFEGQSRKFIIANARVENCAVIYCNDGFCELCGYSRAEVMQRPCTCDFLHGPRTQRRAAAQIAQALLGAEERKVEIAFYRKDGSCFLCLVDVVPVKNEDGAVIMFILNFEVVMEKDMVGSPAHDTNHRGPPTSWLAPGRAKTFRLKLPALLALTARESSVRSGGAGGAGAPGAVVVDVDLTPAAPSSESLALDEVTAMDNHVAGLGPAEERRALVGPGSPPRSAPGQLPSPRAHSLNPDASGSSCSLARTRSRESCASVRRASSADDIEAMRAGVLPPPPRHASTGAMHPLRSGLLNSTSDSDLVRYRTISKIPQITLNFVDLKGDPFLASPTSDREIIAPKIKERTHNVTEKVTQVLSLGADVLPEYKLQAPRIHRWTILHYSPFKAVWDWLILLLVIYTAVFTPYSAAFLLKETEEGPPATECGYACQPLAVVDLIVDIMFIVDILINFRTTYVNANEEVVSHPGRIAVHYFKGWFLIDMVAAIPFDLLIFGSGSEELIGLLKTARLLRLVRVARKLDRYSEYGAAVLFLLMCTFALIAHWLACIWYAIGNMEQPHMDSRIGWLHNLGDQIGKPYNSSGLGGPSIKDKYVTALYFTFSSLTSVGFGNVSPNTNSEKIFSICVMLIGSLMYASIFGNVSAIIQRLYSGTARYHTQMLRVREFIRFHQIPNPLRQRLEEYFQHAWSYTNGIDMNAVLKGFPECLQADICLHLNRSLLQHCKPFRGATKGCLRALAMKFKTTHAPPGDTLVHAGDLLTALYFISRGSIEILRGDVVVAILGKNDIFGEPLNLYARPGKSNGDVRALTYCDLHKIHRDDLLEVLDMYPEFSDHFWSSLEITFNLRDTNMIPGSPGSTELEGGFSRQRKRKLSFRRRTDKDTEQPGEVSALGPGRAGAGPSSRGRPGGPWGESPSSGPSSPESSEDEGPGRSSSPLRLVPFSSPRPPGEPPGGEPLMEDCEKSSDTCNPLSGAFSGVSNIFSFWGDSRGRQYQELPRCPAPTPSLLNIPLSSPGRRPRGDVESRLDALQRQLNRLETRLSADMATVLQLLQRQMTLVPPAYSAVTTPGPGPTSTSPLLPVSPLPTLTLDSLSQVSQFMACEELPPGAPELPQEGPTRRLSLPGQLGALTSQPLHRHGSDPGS
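U2OS cells were transduced with wild-type KCNH2 virus (2.03 x 10^8 / mL) for 4 h at room temperature, then cultured overnight at 37 C. Thallium flux was read with FluxOr dye. Rate constants were normalized to DMSO controls.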
* hit, by the source's call; i = inactive; u = inconclusive; x = no result shown. Unless noted, calls follow the shape of the dose curve; as a rule, active = well fitted curve in the direction sought with a large enough effect; inconclusive = small, poorly fitted or top-dose-only effect, or another doubt; inactive = no such curve, though single readings can be large; an effect the other way counts as inactive or inconclusive.

SMILES	EPAC2 antag	EPAC1 antagonist	EPAC2 agonist	EPAC1 agonist	KCNH2 3.1 inh	KCNH2 WT inh
COc1ccc(N2CCN(C(CNS(=O)(=O)c3ccccc3)c3ccccc3)CC2)cc1 (stereo not given)	-8%	-1%	10%	16%	1	15
Cc1noc(C)c1COc1ccc(C(=O)N2CCN(c3ccccc3O)CC2)cc1	1%	5%	5%	-1%	-14	2
CCOc1ccc(CN2CCN(Cc3cccn3-c3ncccn3)CC2CCO)cc1 (stereo not given)	2%	-25%	6%	-5%	-111*	u
O=C(O)CCCN1C(=O)/C(=C\c2ccccc2OCc2ccccc2)SC1=S	u	50µM*	7%	-1%	-2	4
COc1ccc(CCn2c(=N)c(C(=O)NCC3CCCO3)cc3c(=O)n4ccccc4nc32)cc1 (stereo not given)	-14%	-12%	2%	4%	-86*	u
CC(=O)Nc1cccc(-c2ccnc3c2CC(C(=O)Nc2ccc(Cl)cc2)O3)c1 (stereo not given)	-5%	-1%	8%	-8%	x	x
CCC(=O)NCCC(c1ccco1)c1ccccc1OC (stereo not given)	19%	13%	14%	1%	2	-1
CCCCCC(=O)N1CC2(CC)CN(C(=O)CCCCC)CC(CC)(C1)C2=O	4%	-1%	-6%	-6%	-12	-8
CC(C)NC(=O)N(C)C[C@H]1Oc2ccc(NC(=O)Nc3ccccc3)cc2C(=O)N([C@@H](C)CO)C[C@@H]1C	-2%	-24%	-4%	-16%	-145*	19
N#Cc1ccc(CN(Nc2ccccc2)c2ccccc2)cc1	-17%	5%	-8%	-8%	u	7
CCOC(=O)C1CCN(C(=O)c2ccc3c(=O)n4nc(Nc5cc(C)ccc5C)sc4nc3c2)CC1	-19%	-6%	-4%	-4%	0	13
Cc1ccccc1C(=O)NN1C(=O)CSC1=S	-5%	-19%	6%	2%	5	2
CCOc1ccc(S(=O)(=O)N(CC(=O)NCc2ccncc2)c2ccc(C)cc2)cc1	11%	-2%	5%	-4%	2	14
CC(=O)NC(c1ccc(C(C)C)cc1)c1c(O)ccc2ccccc12 (stereo not given)	u	-12%	11%	17%	7	-12
Cc1ccc(/C=C/C(=O)NCCCN2CCN(CCCNC(=O)/C=C/c3ccc(C)o3)CC2)o1	-1%	-11%	-5%	1%	-76*	-2
COc1ccc(Cl)cc1C(=O)Nc1ccccc1N1CCN(C(=O)C(C)C)CC1	-11%	-26%	5%	-3%	-10	-90*
O=C(Nc1ccc(N2CCN(C(=O)c3ccc(Cl)cc3)CC2)cc1)c1cccs1	4%	13%	-7%	-12%	-74*	24
COc1cccc(CN2CCc3ccc(NC(=O)CCc4ccc(C)cc4)cc3C2)c1O	1%	-10%	-1%	-4%	-81*	25
CC(C)Nc1nc(NCCN2CCCC2)c2sc(-c3ccccc3)cc2n1	2%	-2%	5%	0%	x	x
COc1ccc(S(=O)(=O)N2CCCCC2)cc1C(=O)N1CCCC1	11%	-1%	2%	-2%	-11	-70*
Cc1cccc(NC(=O)CN2C(=O)N/C(=C\c3ccccc3OCc3ccc(C(=O)O)cc3)C2=O)c1	-20%	28µM*	-1%	2%	-13	-5
C=CCN(C(=O)CSc1nc2ccsc2c(=O)n1Cc1ccccn1)c1ccccc1	u	-10%	4%	4%	-91*	-9
Cc1oc(-c2cccs2)cc1C(=O)N1CCCC(C)(C(=O)O)C1 (stereo not given)	-4%	0%	13%	1%	x	x
CCOC(=O)C1(CCc2ccccc2)CCN(Cc2ccc(O)cc2)CC1	-2%	6%	6%	9%	-116*	-113*
COc1ccc(NC(=O)C2(C)CCN2Cc2cccc(OC)c2F)cc1OC (stereo not given)	-2%	-12%	12%	1%	x	x
SMILES	EPAC2 antag	EPAC1 antagonist	EPAC2 agonist	EPAC1 agonist	KCNH2 3.1 inh	KCNH2 WT inh
CN(CC(=O)Nc1ccc(SC(F)F)cc1)C1CCCCC1	-6%	1%	-2%	5%	-94*	-37
CC(CCc1ccccc1)NCC(O)COc1ccccc1 (stereo not given)	3%	-19%	-1%	5%	-28	x
COc1ccc(-c2csc(C(C)(O)c3ccc(F)c(F)c3)n2)cc1 (stereo not given)	-26%	-17%	6%	10%	x	x
Cc1ccc(OCCN2CCN(c3nc(NCc4ccco4)c4ccccc4n3)CC2)cc1	-5%	5%	7%	8%	-104*	-131*
COc1cccc(N=Cc2c(O)n(-c3cccc(C)n3)c(=O)c3ccccc23)c1	-3%	-12%	9%	10%	12	-6
Cc1ccc(C(NC(=O)C(C)C)c2cc([N+](=O)[O-])c3cccnc3c2O)cc1 (stereo not given)	0%	50µM*	-10%	-6%	-26	-8
Cc1nc(CNS(=O)(=O)c2cccc(F)c2)cs1	0%	8%	8%	4%	7	-1
COc1ccc(CNCc2ccncc2)c(OC)c1	-4%	1%	3%	9%	-7	4
Cc1cccc(N2CCN(C(=O)CN3C(=O)NC4(CCCCCC4)C3=O)CC2)c1C	-4%	-10%	9%	6%	-6	5
CCCCCn1nc(-c2ccccc2)c2nc3ccccc3nc21	236%	15%	100µM*	2%	2	-4
CCCCNc1c(-c2ccc(OC)c(SC3CCCCC3)c2)nc2ccc(C)cn12	-13%	-22%	5%	-33%	-41	4
C/C(=N/NC(=O)c1ccncc1)c1cc2ccc(O)cc2oc1=O	i	410%	89µM*	100µM*	9	4
O=C(NC(=S)Nc1ccc(CN2CCCCC2)cc1)c1cc2ccccc2o1	18%	-7%	7%	-14%	-94*	26
CCCCNC(=O)c1nc(C2CCN(S(=O)(=O)c3ccc(C(F)(F)F)cc3)CC2)oc1-c1ccccc1	-18%	-18%	-3%	-2%	x	x
CC(C)c1cc(=O)n2[nH]c(N)nc2n1	-13%	8%	8%	4%	11	1

Bioassay records (PubChem BioAssay)
